In PubChem BioAssay (NCI):
The panel holds about 83,000 compounds, 20% with a hit somewhere; the sample as a whole holds those more often.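 Cells were grown in 96-well plates and exposed to the test compound at a single concentration for 48 hours; results are reported as percent growth, with values below 10 considered active.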 A number with no mark means an inactive call. The source made the active and inactive calls.

Assays:
Assay in all cases: NCI-60 one-dose screen, 48 h (100 = growth as untreated, 0 = no growth, -100 = all killed)
Details in all cases: 10 µM unless noted
[1] = system: HCT-15 colon
[2] = system: HT29 colon
[3] = system: SNB-75 CNS
[4] = system: SNB-19 CNS
[5] = system: U251 CNS
[6] = system: PC-3 prostate
[7] = system: SK-MEL-5 melanoma
[8] = system: UACC-62 melanoma
[9] = system: LOX IMVI melanoma
[10] = system: SK-MEL-28 melanoma
[11] = system: SK-MEL-2 melanoma
[12] = system: EKVX NSCLC
[13] = system: SN12C renal
[14] = system: UO-31 renal
[15] = system: TK-10 renal
[16] = system: ACHN renal
[17] = system: CAKI-1 renal
[18] = system: A498 renal
[19] = system: CCRF-CEM leukemia
[20] = system: MOLT-4 leukemia

O=C(Nc1cc(Cl)cc(Cl)c1)Oc1c(Cl)c(Cl)c(Cl)c(Cl)c1Cl
growth [1]: 77.8%
growth [2]: 73.2%
growth [3]: 71.3%
growth [4]: 66.1%
growth [5]: 62.9%
growth [6]: 42.2%
growth [7]: 41.5%
growth [8]: 65.7%
growth [9]: 72.5%
growth [10]: 84.8%
growth [11]: 64%
growth [12]: 64.2%
growth [13]: 71.2%
growth [14]: 58.4%
growth [15]: 113%
growth [16]: 65.8%
growth [17]: 68.1%
growth [18]: 19.6%
growth [19]: 47.7%
growth [20]: 63.5%

COc1ccc(-c2cn(Cc3cc4ccccc4s3)nn2)cc1OCCN1CCCCC1
growth [1]: 59.4%
growth [2]: 20.1%
growth [3]: 83.8%
growth [4]: 86.3%
growth [5]: 74.5%
growth [6]: 68.4%
growth [7]: 42.8%
growth [8]: 83.8%
growth [9]: 48.9%
growth [10]: 75.8%
growth [11]: 90.8%
growth [12]: 84.3%
growth [13]: 81.6%
growth [14]: 37.2%
growth [15]: 90.1%
growth [16]: 89.4%
growth [17]: 78.9%
growth [18]: -1.93% (active)
growth [19]: 62.2%
growth [20]: 53%

C=C(C)[C@@H]1CC[C@]2(CO)CC[C@]3(C)[C@H](CC[C@@H]4[C@@](C)(CCCN)[C@H](C(=C)C)CC[C@]43C)[C@@H]12
growth [1]: -81.7% (active)
growth [2]: -54.4% (active)
growth [3]: -91.9% (active)
growth [4]: 1.21% (active)
growth [5]: -88.6% (active)
growth [6]: 0.447% (active)
growth [7]: -87.5% (active)
growth [8]: -88.6% (active)
growth [9]: -97.8% (active)
growth [10]: -98.3% (active)
growth [11]: -61.6% (active)
growth [12]: -12.9% (active)
growth [13]: -97.6% (active)
growth [14]: -43.4% (active)
growth [15]: -62.9% (active)
growth [16]: -100% (active)
growth [17]: -54.9% (active)
growth [18]: -85.7% (active)
growth [19]: -16% (active)
growth [20]: -32.4% (active)

CCOC(=O)c1c(C)nc2c(c1N)C(=O)C(=O)N2Cc1ccc(OC)cc1
growth [1]: 22.7%
growth [2]: 26.5%
growth [3]: 30%
growth [4]: 80%
growth [5]: 38.1%
growth [6]: 47.9%
growth [7]: 81%
growth [8]: 53.3%
growth [9]: 61.1%
growth [10]: 76.7%
growth [11]: 113%
growth [12]: 90.9%
growth [13]: 82.6%
growth [14]: 59.6%
growth [15]: 96%
growth [16]: 66.3%
growth [17]: 83.3%
growth [18]: 90.4%
growth [19]: 59.1%
growth [20]: 101%

O=S(=O)(NCCNc1nccc(-c2c(-c3ccc(F)c(O)c3)nc3sccn23)n1)c1ccc(Cl)cc1
growth [1]: 27%
growth [2]: 17.5%
growth [3]: 50.2%
growth [4]: 46.1%
growth [5]: 41.6%
growth [6]: 17%
growth [7]: -18.5% (active)
growth [8]: -1.12% (active)
growth [9]: 29.6%
growth [10]: 47.6%
growth [11]: -31.6% (active)
growth [12]: 36.6%
growth [13]: 26.3%
growth [14]: 11.6%
growth [15]: 44.8%
growth [16]: 19.8%
growth [17]: 19.5%
growth [18]: 30.8%
growth [19]: 14.2%
growth [20]: 1.03% (active)

C#CCOc1cccc(Nc2ncnc3c2ncn3C2CCN(C(=O)CCl)C2)c1 (stereo not given)
growth [1]: 1.63% (active)
growth [2]: -68.4% (active)
growth [3]: -3.65% (active)
growth [4]: 13.7%
growth [5]: -92% (active)
growth [6]: -14.2% (active)
growth [7]: -85.7% (active)
growth [8]: -66% (active)
growth [9]: -86.5% (active)
growth [10]: -43.9% (active)
growth [11]: -0.328% (active)
growth [12]: 5.11% (active)
growth [13]: -71.3% (active)
growth [14]: -97.8% (active)
growth [15]: -83.8% (active)
growth [16]: -98.9% (active)
growth [17]: -97.4% (active)
growth [18]: 85.9%
growth [19]: -28% (active)
growth [20]: -26.8% (active)

COc1ccc2cc(C(=O)N3CCC([C@@H](C)C(=O)NCc4ccc5c(c4)OCO5)CC3)[nH]c2c1
growth [1]: 83% [50 µM]
growth [2]: 89.6% [50 µM]
growth [3]: -37.6% [50 µM] (active)
growth [4]: 25.8% [50 µM]
growth [5]: 23.6% [50 µM]
growth [6]: 56.5% [50 µM]
growth [7]: 63.6% [50 µM]
growth [8]: 43.7% [50 µM]
growth [9]: 54.7% [50 µM]
growth [10]: 77.8% [50 µM]
growth [11]: 63.6% [50 µM]
growth [12]: 73.4% [50 µM]
growth [13]: 53.2% [50 µM]
growth [14]: 41.5% [50 µM]
growth [15]: 27.1% [50 µM]
growth [16]: 29.4% [50 µM]
growth [17]: 60.3% [50 µM]
growth [18]: 80.4% [50 µM]
growth [19]: 85.8% [50 µM]
growth [20]: 78.2% [50 µM]

Cn1c(=O)[nH]c(=O)c2nc3c(nc21)-c1ccccc1C3=O
growth [1]: 102%
growth [2]: 101%
growth [3]: 88.9%
growth [4]: 98.1%
growth [5]: 106%
growth [6]: 95.8%
growth [7]: 98.5%
growth [8]: 91.2%
growth [9]: 95.9%
growth [10]: 97.4%
growth [11]: 103%
growth [12]: 95%
growth [13]: 96.6%
growth [14]: 83.8%
growth [15]: 102%
growth [16]: 94.2%
growth [17]: 89.9%
growth [18]: 95.2%
growth [19]: 106%
growth [20]: 105%

COc1cc(/C=C/c2cc(/C=C/c3ccc(O)c(OC)c3)n(C(=O)Nc3ccc(Cl)cc3)n2)ccc1O
growth [1]: 7.86% (active)
growth [2]: -11.1% (active)
growth [3]: 18.7%
growth [4]: 9.25% (active)
growth [5]: 4.31% (active)
growth [6]: 4.24% (active)
growth [7]: -29.7% (active)
growth [8]: 4.06% (active)
growth [9]: 3.04% (active)
growth [10]: 12.7%
growth [11]: -23.5% (active)
growth [12]: 16.9%
growth [13]: 9% (active)
growth [14]: 2.71% (active)
growth [15]: 23.1%
growth [16]: 9.29% (active)
growth [17]: 0.131% (active)
growth [18]: -0.596% (active)
growth [19]: 4.45% (active)
growth [20]: -2% (active)

Cc1cccc(-c2nc(C(C)C)sc2-c2ccnc(NCCCNS(=O)(=O)c3ccc(Cl)cc3)c2)c1
growth [1]: 36.5%
growth [2]: 16.9%
growth [3]: 97.5%
growth [4]: 89.6%
growth [5]: 73%
growth [6]: 50%
growth [7]: 87.6%
growth [8]: 96.4%
growth [9]: 75%
growth [10]: 90.6%
growth [11]: 79%
growth [12]: 78.4%
growth [13]: 73%
growth [14]: 75.3%
growth [15]: 80.1%
growth [16]: 75.6%
growth [17]: 85%
growth [18]: 79%
growth [19]: 68.4%
growth [20]: 52.3%

Clc1ccc(-c2nc(C(Cl)Cl)nc3cc(-c4ccccc4)nn23)cc1
growth [1]: 8.19% (active)
growth [2]: 5.93% (active)
growth [3]: -13.1% (active)
growth [4]: 25.2%
growth [5]: 7% (active)
growth [6]: 41.2%
growth [7]: 82.2%
growth [8]: 79.8%
growth [9]: 78.5%
growth [10]: 47.9%
growth [11]: 84.5%
growth [12]: -12.8% (active)
growth [13]: 65.1%
growth [14]: 47.3%
growth [15]: 36.8%
growth [16]: -52.8% (active)
growth [17]: -15.8% (active)
growth [18]: -15.8% (active)
growth [19]: 53.4%
growth [20]: 31.7%

OC1CSSC1Cn1cnc2c(Nc3ccc(OCc4cccc(F)c4)c(Cl)c3)ncnc21 (stereo not given)
growth [1]: -64% (active)
growth [2]: 3.96% (active)
growth [3]: 54.1%
growth [4]: -49.4% (active)
growth [5]: -26.3% (active)
growth [6]: -69.3% (active)
growth [7]: -55.6% (active)
growth [8]: -68.9% (active)
growth [9]: -82.6% (active)
growth [10]: -9.14% (active)
growth [11]: -33.4% (active)
growth [12]: -71.9% (active)
growth [13]: 30.5%
growth [14]: 11.9%
growth [15]: -5.98% (active)
growth [16]: 15.6%
growth [17]: 19.6%
growth [18]: 69.6%
growth [19]: -8.33% (active)
growth [20]: -41.8% (active)

CNCC[C@H](Oc1cccc2ccccc12)c1cccs1
growth [1]: 101%
growth [2]: 71.8%
growth [3]: 61.5%
growth [4]: 97.8%
growth [5]: 85.3%
growth [6]: 68.9%
growth [7]: 93%
growth [8]: 91.3%
growth [9]: 74.1%
growth [10]: 91.5%
growth [11]: 104%
growth [12]: 78.9%
growth [13]: 79.1%
growth [14]: 63.7%
growth [15]: 90%
growth [16]: 96.9%
growth [17]: 88.4%
growth [18]: 111%
growth [19]: 91.9%
growth [20]: 50.4%

COc1cc2c(cc1-c1c(C)noc1C)ncc1nc(CN3CCOCC3)n([C@H](C)COC(F)F)c12
growth [1]: 23%
growth [2]: 12.1%
growth [3]: 3.11% (active)
growth [4]: 45.1%
growth [5]: 61.3%
growth [6]: 32.3%
growth [7]: 19.8%
growth [8]: 17.4%
growth [9]: 12.1%
growth [10]: 59.3%
growth [11]: 36.7%
growth [12]: 49.6%
growth [13]: 56.7%
growth [14]: 14.1%
growth [15]: 2.77% (active)
growth [16]: 36.1%
growth [17]: 35.1%
growth [18]: -7% (active)
growth [19]: 44%
growth [20]: 59.5%

CCN(CC)C(=O)C1=C(C)NC(=O)NC1c1ccc2c(c1)OCO2 (stereo not given)
growth [1]: 105%
growth [2]: 107%
growth [3]: 93.3%
growth [4]: 96.2%
growth [5]: 102%
growth [6]: 98.5%
growth [7]: 101%
growth [8]: 102%
growth [9]: 95.6%
growth [10]: 115%
growth [11]: 108%
growth [12]: 99%
growth [13]: 107%
growth [14]: 81.4%
growth [15]: 100%
growth [16]: 103%
growth [17]: 93.1%
growth [18]: 111%
growth [19]: 104%
growth [20]: 104%
